Design in all cases: scale not given: direction of the effect not stated beside the values
Test [1] concerns the target Protein translocase subunit SecA (Escherichia coli (strain K12)) (UniProt P10408). The test is described as follows: Assay to Identify E. coli SecA ATPase Inhibitors. Format: functional. Conditions: 30 µM.
Test [2] has as its target T1, Ubiquitin-activating enzyme e1, putative (Leishmania donovani (strain BPK282A1)) (UniProt E9BSI1).
T1 sequence (whole entry): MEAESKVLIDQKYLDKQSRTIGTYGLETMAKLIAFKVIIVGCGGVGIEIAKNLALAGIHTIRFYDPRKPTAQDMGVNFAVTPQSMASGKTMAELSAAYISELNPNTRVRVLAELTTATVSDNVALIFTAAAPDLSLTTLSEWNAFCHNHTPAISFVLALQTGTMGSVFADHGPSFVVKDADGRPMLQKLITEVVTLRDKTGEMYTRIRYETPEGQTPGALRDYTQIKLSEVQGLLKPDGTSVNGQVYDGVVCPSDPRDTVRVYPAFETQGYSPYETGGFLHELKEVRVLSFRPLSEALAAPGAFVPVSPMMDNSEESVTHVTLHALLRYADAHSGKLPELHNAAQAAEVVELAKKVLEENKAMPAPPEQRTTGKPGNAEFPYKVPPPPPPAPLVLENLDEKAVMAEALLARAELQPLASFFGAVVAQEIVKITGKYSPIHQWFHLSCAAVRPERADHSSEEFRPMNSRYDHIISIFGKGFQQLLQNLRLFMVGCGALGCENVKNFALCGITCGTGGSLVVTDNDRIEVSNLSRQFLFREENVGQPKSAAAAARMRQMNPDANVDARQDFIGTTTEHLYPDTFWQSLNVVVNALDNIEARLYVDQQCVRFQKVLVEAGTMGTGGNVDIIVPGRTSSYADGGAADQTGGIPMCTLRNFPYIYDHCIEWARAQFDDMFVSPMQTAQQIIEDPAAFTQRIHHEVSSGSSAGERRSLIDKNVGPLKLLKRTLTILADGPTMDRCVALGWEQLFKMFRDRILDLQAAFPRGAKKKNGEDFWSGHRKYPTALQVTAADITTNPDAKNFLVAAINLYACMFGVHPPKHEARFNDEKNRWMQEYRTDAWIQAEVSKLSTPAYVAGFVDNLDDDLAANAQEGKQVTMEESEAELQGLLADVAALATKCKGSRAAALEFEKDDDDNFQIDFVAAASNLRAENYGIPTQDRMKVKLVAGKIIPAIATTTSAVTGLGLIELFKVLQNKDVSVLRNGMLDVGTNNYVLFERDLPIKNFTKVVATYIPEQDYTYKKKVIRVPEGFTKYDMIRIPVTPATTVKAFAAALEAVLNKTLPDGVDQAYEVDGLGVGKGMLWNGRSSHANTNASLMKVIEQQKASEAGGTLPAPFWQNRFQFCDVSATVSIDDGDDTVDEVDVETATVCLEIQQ
The test is described as follows: Leishmania donovani Ubiquitin Activating Enzyme (LdE1). It counts as functional. Conditions: 30 µM.

For test [3], the target named is AMP-activated protein kinase, AMPK (Homo sapiens) (UniProt P54646+O43741+P54619+Q9UGJ0+Q9Y478+Q13131+Q9UGI9). The test is described as follows: AMP-dependent Kinase enzyme assay. An in vitro enzyme assay that detects ADP turnover that is directly proportional to AMPK activity. This uses naive AMPK that is activated during the assay with MK-8722. It counts as functional. Conditions: 30 µM.

The target in test [4] is Sialic acid-binding Ig-like lectin 9 (Homo sapiens) (UniProt Q9Y336). Description: Hs-Siglec9 ALPHAscreen SOP 20170721. Conditions: 10 µM. In general terms: Alpha assays give light when donor and acceptor beads are brought close together.
Sialic acid-binding Ig-like lectin 9 (Homo sapiens), sequence (Q9Y336 whole entry): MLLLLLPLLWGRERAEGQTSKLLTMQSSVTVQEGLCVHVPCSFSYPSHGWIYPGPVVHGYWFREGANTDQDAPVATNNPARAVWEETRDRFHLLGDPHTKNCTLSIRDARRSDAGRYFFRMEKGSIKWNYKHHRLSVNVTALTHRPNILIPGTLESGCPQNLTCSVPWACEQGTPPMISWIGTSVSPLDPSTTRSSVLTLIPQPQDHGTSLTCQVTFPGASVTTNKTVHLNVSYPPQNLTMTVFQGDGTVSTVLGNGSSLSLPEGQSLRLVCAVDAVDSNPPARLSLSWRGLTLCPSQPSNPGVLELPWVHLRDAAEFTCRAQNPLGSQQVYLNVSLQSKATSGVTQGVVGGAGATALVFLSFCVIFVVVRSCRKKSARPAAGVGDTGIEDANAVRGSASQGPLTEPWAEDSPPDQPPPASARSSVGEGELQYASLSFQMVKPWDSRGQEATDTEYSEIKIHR
In another test the test system is Trypanosoma cruzi. Description: Trypanosoma cruzi phosphomannomutase and mannose-1-phosphate guanylyltransferase assay. It counts as functional. Conditions: 10 µM.
For test [5], the target named is T2, Arginase-2, mitochondrial (Homo sapiens) (UniProt P78540).
T2 sequence (whole entry): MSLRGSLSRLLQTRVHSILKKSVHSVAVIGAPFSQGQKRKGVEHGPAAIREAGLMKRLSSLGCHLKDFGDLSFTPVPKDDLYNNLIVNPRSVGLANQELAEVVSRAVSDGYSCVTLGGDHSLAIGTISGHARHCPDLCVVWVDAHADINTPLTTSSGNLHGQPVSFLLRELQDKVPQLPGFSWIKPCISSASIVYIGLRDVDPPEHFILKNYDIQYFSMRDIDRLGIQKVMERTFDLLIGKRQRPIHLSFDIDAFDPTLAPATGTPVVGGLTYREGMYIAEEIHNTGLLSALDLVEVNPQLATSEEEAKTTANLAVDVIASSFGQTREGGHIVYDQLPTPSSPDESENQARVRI
The test is described as follows: in vitro enzyme assay to detect the production of urea directly proportional to the activity of Arginase II. Also: in the data most compounds retested in dose-response had high values. Format: functional. Particulars: 33.3 µM.

Test [6] deals with T3, Proteasome subunit beta (Trypanosoma cruzi) (UniProt O96673).
T3 sequence (whole entry): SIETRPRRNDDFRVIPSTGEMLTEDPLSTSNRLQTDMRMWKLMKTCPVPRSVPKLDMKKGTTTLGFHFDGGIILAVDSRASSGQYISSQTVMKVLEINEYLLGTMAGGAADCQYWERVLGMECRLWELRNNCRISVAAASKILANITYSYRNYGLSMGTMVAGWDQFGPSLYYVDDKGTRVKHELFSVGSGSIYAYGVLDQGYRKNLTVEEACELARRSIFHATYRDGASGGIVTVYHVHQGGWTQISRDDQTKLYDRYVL
The test is described as follows: Trypanosoma cruzi proteasome chymotrypsin-like activity (TcProtChymo) assay. Also: in the data most compounds retested in dose-response had high values. Particulars: 9.37 µM. It counts as functional.

The next test concerns N/A. The test is described as follows: Trypanosoma cruzi proteasome luciferase counter-screen. It counts as functional. Particulars: 9.37 µM.
The species named for a further test is Homo sapiens. Description: To identify inhibition of the IFN signalling (Jak-Stat) pathway via expression of an eGFP reporter gene under the control of an IFN-stimulated response element (ISRE) containing MxA promoter. It counts as functional. Particulars: 30 µM.
Test [7] addresses T4, Tyrosyl-tRNA synthetase, putative (Trypanosoma cruzi (strain CL Brener)) (UniProt Q4DSP6).
T4 sequence (whole entry): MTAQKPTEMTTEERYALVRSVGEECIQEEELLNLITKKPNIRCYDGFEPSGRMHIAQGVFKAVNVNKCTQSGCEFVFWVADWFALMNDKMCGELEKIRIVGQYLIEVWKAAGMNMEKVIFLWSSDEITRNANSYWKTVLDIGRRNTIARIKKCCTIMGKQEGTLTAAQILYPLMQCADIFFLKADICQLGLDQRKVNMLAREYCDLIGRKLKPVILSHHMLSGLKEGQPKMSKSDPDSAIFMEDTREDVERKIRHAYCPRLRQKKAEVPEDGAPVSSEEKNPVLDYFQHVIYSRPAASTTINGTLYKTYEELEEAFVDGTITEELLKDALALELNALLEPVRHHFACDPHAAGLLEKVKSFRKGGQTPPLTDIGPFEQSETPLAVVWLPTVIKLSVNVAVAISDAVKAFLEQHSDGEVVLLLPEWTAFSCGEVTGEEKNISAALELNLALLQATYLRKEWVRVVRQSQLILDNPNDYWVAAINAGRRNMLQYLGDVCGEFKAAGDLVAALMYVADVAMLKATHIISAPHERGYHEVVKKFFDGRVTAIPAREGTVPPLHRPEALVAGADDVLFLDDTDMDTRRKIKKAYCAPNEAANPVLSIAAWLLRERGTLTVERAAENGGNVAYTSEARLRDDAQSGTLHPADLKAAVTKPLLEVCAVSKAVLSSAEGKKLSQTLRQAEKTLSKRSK
Description: Trypanosoma cruzi tyrosyl tRNA synthetase (TcYRS) _High Tyrosine SOP. Also: in the data most compounds retested in dose-response had high values. Format: functional. Conditions: 30 µM.

Test [8] deals with T4, Tyrosyl-tRNA synthetase, putative (Trypanosoma cruzi (strain CL Brener)). Description: Trypanosoma cruzi tyrosyl tRNA synthetase (TcYRS) SOP. Particulars: 30 µM. It counts as functional.
In test [9] the target is Chromo domain-containing protein 1 (Saccharomyces cerevisiae (strain ATCC 204508 / S288c) (Baker's yeast)) (UniProt P32657). Description: ScCHD-1 Enzyme Inhibition Assay. Also: in the data most compounds retested in dose-response had high values. Particulars: 30 µM. It counts as functional.
Chromo domain-containing protein 1 (Saccharomyces cerevisiae (strain ATCC 204508 / S288c) (Baker's yeast)), sequence (P32657 whole entry, the tested form may be a part): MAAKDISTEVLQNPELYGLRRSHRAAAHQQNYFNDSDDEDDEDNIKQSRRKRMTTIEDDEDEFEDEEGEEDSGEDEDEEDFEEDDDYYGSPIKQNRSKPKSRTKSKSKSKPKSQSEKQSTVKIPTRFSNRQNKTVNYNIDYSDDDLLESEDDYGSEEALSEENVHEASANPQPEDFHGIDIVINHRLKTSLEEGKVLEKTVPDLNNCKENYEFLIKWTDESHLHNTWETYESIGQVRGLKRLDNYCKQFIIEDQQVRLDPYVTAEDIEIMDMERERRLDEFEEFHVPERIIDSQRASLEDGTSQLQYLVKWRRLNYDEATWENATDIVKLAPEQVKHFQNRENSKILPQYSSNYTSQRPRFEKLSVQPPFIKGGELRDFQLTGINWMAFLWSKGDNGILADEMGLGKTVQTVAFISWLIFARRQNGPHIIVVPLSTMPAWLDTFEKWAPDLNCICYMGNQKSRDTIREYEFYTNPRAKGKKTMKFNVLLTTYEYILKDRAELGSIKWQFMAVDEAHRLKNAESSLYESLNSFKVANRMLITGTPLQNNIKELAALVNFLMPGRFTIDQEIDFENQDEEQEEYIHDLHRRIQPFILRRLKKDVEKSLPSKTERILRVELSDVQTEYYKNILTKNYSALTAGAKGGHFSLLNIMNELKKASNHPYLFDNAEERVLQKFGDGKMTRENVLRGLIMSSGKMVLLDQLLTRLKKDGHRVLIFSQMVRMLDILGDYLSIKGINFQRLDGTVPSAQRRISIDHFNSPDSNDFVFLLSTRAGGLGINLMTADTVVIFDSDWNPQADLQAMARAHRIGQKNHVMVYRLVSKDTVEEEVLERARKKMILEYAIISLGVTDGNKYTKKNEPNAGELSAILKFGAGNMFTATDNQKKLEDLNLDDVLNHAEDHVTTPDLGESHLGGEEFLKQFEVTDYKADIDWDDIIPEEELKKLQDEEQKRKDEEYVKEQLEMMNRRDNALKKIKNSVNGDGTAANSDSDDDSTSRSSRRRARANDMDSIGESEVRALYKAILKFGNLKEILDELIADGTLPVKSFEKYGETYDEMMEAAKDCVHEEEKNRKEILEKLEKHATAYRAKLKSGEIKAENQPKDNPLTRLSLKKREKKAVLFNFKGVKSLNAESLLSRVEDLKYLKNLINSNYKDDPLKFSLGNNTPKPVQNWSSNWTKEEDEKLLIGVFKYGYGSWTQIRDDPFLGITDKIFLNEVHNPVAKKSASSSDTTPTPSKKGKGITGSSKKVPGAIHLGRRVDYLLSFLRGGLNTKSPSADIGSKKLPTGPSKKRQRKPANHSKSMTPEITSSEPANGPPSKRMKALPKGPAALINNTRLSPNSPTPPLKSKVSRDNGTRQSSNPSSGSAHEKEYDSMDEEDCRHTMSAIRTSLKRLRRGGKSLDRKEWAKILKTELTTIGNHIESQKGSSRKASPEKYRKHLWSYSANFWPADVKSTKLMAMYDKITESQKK

For five molecules, Percent Effect results are on record in ChEMBL document CHEMBL3988442, “University of Dundee, Small-Polar-MMV Screening Library” (2021).

“And” between values parts separate entries of the source, which are not always exact repeats. Equal values may be shown once. For part of these data: Measured potencies and affinities stand elsewhere.

Protein translocase subunit SecA (Escherichia coli (strain K12)), sequence (P10408 whole entry): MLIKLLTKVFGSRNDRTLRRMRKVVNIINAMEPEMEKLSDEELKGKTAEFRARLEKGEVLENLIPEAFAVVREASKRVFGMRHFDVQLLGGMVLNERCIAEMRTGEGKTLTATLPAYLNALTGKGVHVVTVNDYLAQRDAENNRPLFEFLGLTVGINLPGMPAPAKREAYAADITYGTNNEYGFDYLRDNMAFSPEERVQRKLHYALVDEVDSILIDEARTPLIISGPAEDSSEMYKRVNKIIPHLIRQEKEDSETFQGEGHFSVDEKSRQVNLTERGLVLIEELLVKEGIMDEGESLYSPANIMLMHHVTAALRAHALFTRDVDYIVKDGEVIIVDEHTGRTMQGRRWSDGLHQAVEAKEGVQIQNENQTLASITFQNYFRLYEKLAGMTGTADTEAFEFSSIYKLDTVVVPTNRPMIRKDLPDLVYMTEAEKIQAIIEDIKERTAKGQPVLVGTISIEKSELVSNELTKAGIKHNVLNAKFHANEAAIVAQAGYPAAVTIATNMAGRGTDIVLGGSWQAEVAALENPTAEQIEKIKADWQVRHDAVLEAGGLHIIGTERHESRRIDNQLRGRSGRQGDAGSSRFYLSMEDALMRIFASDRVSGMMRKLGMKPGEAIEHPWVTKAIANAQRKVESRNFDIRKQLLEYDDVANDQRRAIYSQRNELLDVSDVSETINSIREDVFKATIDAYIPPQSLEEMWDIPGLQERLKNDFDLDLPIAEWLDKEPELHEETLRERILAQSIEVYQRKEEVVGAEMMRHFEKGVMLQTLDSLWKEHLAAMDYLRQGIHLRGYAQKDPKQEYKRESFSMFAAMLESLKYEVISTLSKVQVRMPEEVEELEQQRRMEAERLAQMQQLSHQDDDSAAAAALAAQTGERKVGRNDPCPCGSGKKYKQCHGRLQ

As for `Cc1cc(N2CCN(CC(=O)N(C)C)CC2)nc(-c2ccncc2)n1`, the Percent Effect in test [1] was -6.79%; in test [2], 23.7%; in test [3], -6.29%; in [4] it was -5.92%; with Trypanosoma cruzi it was 11%; in test [5], -11.8%. In addition, the Percent Effect was 35.2% and 34.4% and 30.2% in test [6]; 18.5% and 14.6% in the test with N/A; 5.2% in the test filed under Homo sapiens; 20.2% in test [7]; 28.6% in test [8]; -6.26% in [9].
Consider `Cc1cnn(C2CN(CC(=O)NCc3ccccn3)C2)c1`, for which the Percent Effect in test [1] is 0.391%; in test [2], 26.3%; in test [3], -12.2%; in test [4], -9.97%; with Trypanosoma cruzi, 7.56%; in test [5] it was -4.32%. Also, the Percent Effect in [6] was 63.5% and 62% and 58.8%; in the test on N/A it was 11.6% and 13.6%; in the test filed under Homo sapiens, -8.2%; in test [7] it was 17.2%; in test [8], 25.9%; in test [9], -5.97%.
In the case of `Cn1cc(-c2cnc(N3CCOCC3)nc2)cc1C(=O)O`, the Percent Effect is -3.79% in [1]; 5.41% in test [2]; 2.15% in [3]; 1.49% in [4]; 5.08% in the test with Trypanosoma cruzi; 18.3% in [5]. Also, the Percent Effect in test [6] was 100% (2×) and 98.7%; in the test with N/A it was 97.4% and 97.5%; in the test filed under Homo sapiens, 5.61%; in test [7], 5.94%; in [8], 11%; in [9] it was -7.1%.
`CNC(=O)N1CC[C@@H]2CN(Cc3cccnc3)S(=O)(=O)[C@@H]2CC1`: the Percent Effect in [1] was -2.59%; in [2], 8.11%; in [3], 4.84%; in test [4] it was -4.72%; with Trypanosoma cruzi, 1.27%; in [5], 0.319%. Further, the Percent Effect was 11.4% and 31.6% and 11.9% in test [6]; 5.24% and 4.76% with N/A; -15.6% in the test filed under Homo sapiens; 0% in test [7]; 15.4% in [8]; 0.163% in [9].
As to `Cc1nc(CN2CCCC(N(C)Cc3cscn3)C2)no1` (stereo not given), the Percent Effect in test [1] was -5.04%; in [2], 5.2%; in test [3], -1.86%; in test [4], -3.2%; in the test on Trypanosoma cruzi it was 7.54%; in [5], -6.11%. Besides, the Percent Effect in test [6] was 40.2% and 44.8% and 59.4%; in the test with N/A, 16.1% and 22%; in the test listed under Homo sapiens, 17.1%; in test [7] it was 3.81%; in test [8], 11.8%; in test [9] it was -17.6%.
